Rows were chosen to be rich in hits. Some 31% of all compounds tested hit in one or more screens of this group.
CYP2C9 inh: human CYP2C9 inhibition | P11712 | CYP2C9 Supersomes, luciferin-H conversion, luminescence | inhibition, % at 5 µM | hit rate 20% among 96,000 | AID 777;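 active means blocking of liver enzyme CYP2C9 beyond about 50% at 5 µM, limit read from the data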
CYP2C9 activ: CYP2C9 (human) activation; P11712; recombinant CYP2C9, luciferin-H conversion, luminescence; active compounds read high; factor 1 = untreated enzyme, 0 = blocked; activation factor at 5 µM; hit rate 1.4% among 96,000; AID 1024;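 active means activation factor of 2 or more for CYP2C9 at a 5 µM dose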
CYP2C19 inh: inhibitors of human CYP2C19; CYP2C19 Supersomes, luciferin-H EGE luminescence, 30 min; inhibition, % at 5 µM; hit rate 21% among 96,000;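 active means CYP2C19 inhibition above a set limit at 5 µM in the primary screen, cut at about 50% in these data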
Target sequence (P33261 whole entry, looked up): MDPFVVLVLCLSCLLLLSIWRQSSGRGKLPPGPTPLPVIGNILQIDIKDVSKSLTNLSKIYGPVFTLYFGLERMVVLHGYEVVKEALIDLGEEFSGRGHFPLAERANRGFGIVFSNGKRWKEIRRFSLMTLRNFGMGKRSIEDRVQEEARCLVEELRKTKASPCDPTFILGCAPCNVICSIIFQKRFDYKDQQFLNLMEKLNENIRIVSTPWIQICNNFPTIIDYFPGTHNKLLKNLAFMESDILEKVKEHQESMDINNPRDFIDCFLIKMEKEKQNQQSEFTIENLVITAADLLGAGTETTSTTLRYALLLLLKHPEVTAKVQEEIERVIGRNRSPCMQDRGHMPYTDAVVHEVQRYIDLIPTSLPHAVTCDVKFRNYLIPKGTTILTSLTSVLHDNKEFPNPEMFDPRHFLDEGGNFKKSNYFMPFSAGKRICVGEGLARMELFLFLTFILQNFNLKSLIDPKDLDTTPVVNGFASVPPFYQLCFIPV
CYP2C19 act: increases human CYP2C19 enzyme activity; P33261; recombinant CYP2C19, luciferin-H EGE luminescence; active compounds read high; 0 = fully inhibited enzyme, 1 = untreated enzyme; activation factor at 5 µM; 96,000 tested, under 10 active; AID 1025;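 active means activation factor of at least 2 at 5 µM in the primary screen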
Numbers stand for hits.

Results for CCn1c(C(=O)NCCCN2CCc3ccccc3C2)cc2sccc21 ?
CYP2C9 inh: inactive; CYP2C9 activ: inactive; CYP2C19 inh: 64; CYP2C19 act: inactive

How did Cc1[nH]c2ccccc2c1CN1CCc2ccccc2C1 do in these assays?
CYP2C9 inh: inactive; CYP2C9 activ: inactive; CYP2C19 inh: inactive; CYP2C19 act: inactive

What do the screens show for `CCOC(=O)CSc1nc2c(sc3ccccc32)c(=O)n1CCCN1CCOCC1`?
CYP2C9 inh: 55; CYP2C9 activ: inactive; CYP2C19 inh: inactive; CYP2C19 act: inactive

How did Cc1ccc([N+](=O)[O-])cc1-c1ccc2cccc(C)c2n1 do in these assays?
CYP2C9 inh: inactive; CYP2C9 activ: inactive; CYP2C19 inh: inactive; CYP2C19 act: inactive

Results for CN(C)CC(C)(C)NS(=O)(=O)c1ccc(Cl)cc1 ?
CYP2C9 inh: inactive; CYP2C9 activ: inactive; CYP2C19 inh: 55.6; CYP2C19 act: inactive

What do the screens show for `COc1ccc(CNC(=S)N/N=C/c2ccc(OC)c(OC)c2)cc1`?
CYP2C9 inh: 63; CYP2C9 activ: inactive; CYP2C19 inh: inactive; CYP2C19 act: inactive

What do the screens show for `Fc1ccc(CSc2nsc(SCc3ccc(F)cc3)n2)cc1`?
CYP2C9 inh: inactive; CYP2C9 activ: inactive; CYP2C19 inh: inactive; CYP2C19 act: inactive

Results for CC(=O)CSc1nnc(-c2ccncc2)n1C ?
CYP2C9 inh: inactive; CYP2C9 activ: inactive; CYP2C19 inh: inactive; CYP2C19 act: inactive

What do the screens show for `Cc1[nH]nc2c1C(c1ccc(F)cc1)C(C#N)=C(N)O2` (stereo unspecified)?
CYP2C9 inh: inactive; CYP2C9 activ: inactive; CYP2C19 inh: inactive; CYP2C19 act: inactive

How did CCn1c(Cc2ccccc2)nnc1SCC(=O)Nc1nc(C)c(C)s1 do in these assays?
CYP2C9 inh: inactive; CYP2C9 activ: inactive; CYP2C19 inh: inactive; CYP2C19 act: inactive

How did CC(=O)c1cccc(NC(=O)C2CC(c3ccc(F)cc3)=NO2)c1 (stereo unspecified) do in these assays?
CYP2C9 inh: inactive; CYP2C9 activ: inactive; CYP2C19 inh: 67.8; CYP2C19 act: inactive

What do the screens show for `CN(C)c1cc(O)c(C(=S)Nc2ccccc2)c(N(C)C)c1`?
CYP2C9 inh: inactive; CYP2C9 activ: inactive; CYP2C19 inh: 79; CYP2C19 act: inactive

How did COc1cc(NC(=O)CCc2ccccc2)c(C(=O)O)cc1OC do in these assays?
CYP2C9 inh: inactive; CYP2C9 activ: inactive; CYP2C19 inh: inactive; CYP2C19 act: inactive

What do the screens show for `O=C(NC(=S)N(CCCCO)C1CCCCC1)c1sc2ccccc2c1Cl`?
CYP2C9 inh: 54.0; CYP2C9 activ: inactive; CYP2C19 inh: inactive; CYP2C19 act: inactive

What do the screens show for `N#CC1=C(N)NC(SCC(=O)O)=C(C#N)C12CCCC2`?
CYP2C9 inh: inactive; CYP2C9 activ: inactive; CYP2C19 inh: inactive; CYP2C19 act: inactive

Results for CCOc1ccc(N(CC(=O)N2CC=C(c3ccccc3)CC2)S(=O)(=O)c2c(C)noc2C)cc1 ?
CYP2C9 inh: inactive; CYP2C9 activ: inactive; CYP2C19 inh: 64; CYP2C19 act: inactive

How did COc1ccc(OC)c(N2Cc3cc(C)c(C)cc3C2)c1 do in these assays?
CYP2C9 inh: 88; CYP2C9 activ: inactive; CYP2C19 inh: inactive; CYP2C19 act: inactive

How did COc1ccc(-c2cc(N)n(S(=O)(=O)c3ccc(F)cc3)n2)cc1OC do in these assays?
CYP2C9 inh: 95; CYP2C9 activ: inactive; CYP2C19 inh: 70; CYP2C19 act: inactive

What do the screens show for `CCOc1ccc(C2=NNC(c3cccs3)=Nc3ccc(OCC)cc32)cc1`?
CYP2C9 inh: 52.8; CYP2C9 activ: inactive; CYP2C19 inh: inactive; CYP2C19 act: inactive

Results for O=C(CSc1nnc2sc3ccccc3n12)c1ccco1 ?
CYP2C9 inh: inactive; CYP2C9 activ: inactive; CYP2C19 inh: 51; CYP2C19 act: inactive

How did CCOC(=O)c1cccc(NC(=O)CSc2nnc(C)n2Cc2ccccc2)c1 do in these assays?
CYP2C9 inh: 91; CYP2C9 activ: inactive; CYP2C19 inh: 87; CYP2C19 act: inactive

How did CN(Cc1ccccc1)C(=O)CC(c1ccccc1)c1cc(Cl)ccc1O (stereo unspecified) do in these assays?
CYP2C9 inh: 76; CYP2C9 activ: inactive; CYP2C19 inh: inactive; CYP2C19 act: inactive

How did CN(C)S(=O)(=O)c1cc(C(=O)NCC2CCCO2)c(Cl)cc1Cl (stereo unspecified) do in these assays?
CYP2C9 inh: inactive; CYP2C9 activ: inactive; CYP2C19 inh: inactive; CYP2C19 act: inactive

How did COc1ccc(N2C(=O)CSC2c2ccc3c(c2)OCO3)c(OC)c1 (stereo unspecified) do in these assays?
CYP2C9 inh: inactive; CYP2C9 activ: inactive; CYP2C19 inh: 84.0; CYP2C19 act: inactive
